Screening data as filed in PubChem.
HEK cytotox = kills HEK 293 cells; Potency, µM (doses to about 115 µM), hits mostly inhibitors; 94,000 compounds, 6.6% hits; HEK 293 viability, ATP luminescence (CellTiter-Glo), 48-72 h; further: nearly all actives have a fitted effect of over 60% in size
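qHTS cytotoxicity; HEK 293, 250 cells/well; compound pinned; 48 or 72 hr, 37 degree Celsius, 5% CO2, 95% humidity; CellTiter-Glo, 10 min RT; luminescence (ATP).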
hNpr1 antagonist = blocks ANP-stimulated signaling of human Npr1 receptor | AID 1347048 | Potency, µM (doses to about 46.3 µM), usual class: inhibitors | 76,000 compounds, 1.6% hits | HEK293 hNpr1 GloSensor cGMP, ANP-stimulated luminescence | P16066; calls by dose curve; further: nearly all actives have a fitted effect of over 60% in size
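Compound pre-incubated 30 min at room temperature on GloSensor-loaded HEK293 cells stably carrying hNpr1 and the pGS-40F cGMP biosensor. Stimulation uses hNppA at 0.1 nM final; luminescence is taken at baseline and 20 min post-agonist.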
NIH3T3 tox = cytotoxic compounds in NIH 3T3 cells. NIH 3T3 viability, CellTiter-Glo ATP luminescence, 48-72 h. Potency, µM (titrated, usually from 96.7 µM), usual class: inhibitors. 94,000 compounds, 4.3% hits. AID 1345082; further: nearly all actives have a fitted effect of over 55% in size
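Luminescent ATP readout (CellTiter-Glo, 10 min RT) after 48 or 72 hr compound exposure of NIH 3T3 cells seeded at 400 cells/well in 1536-well format; quantitative HTS.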
FLuc inh = inhibitors of firefly (Photinus pyralis) luciferase. P08659. purified P. pyralis luciferase, luminescence, biochemical. Potency, µM (doses to about 115 µM), usual class: inhibitors. 76,000 compounds, 2.5% hits; further: nearly all actives have a fitted effect of over 65% in size
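Purified 10nM P. pyralis luciferase with 10uM D-luciferin and 10uM ATP in 50mM Tris acetate pH 7.5, 10mM Mg acetate, 0.01% Tween-20, 0.05% BSA. qHTS titration; luminescence read by CCD imager.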
Npr1 antag conf = hNpr1 antagonism, confirmation assay | Potency, µM (highest dose often 57.6 µM), actives largely listed as inhibitors | AID 1347044 | shares compounds with hNpr1 antagonist | HEK293 hNpr1 cGMP GloSensor luminescence, ANP-stimulated | 1,400 compounds, 76% hits; calls by dose curve; further: nearly all actives have a fitted effect of over 70% in size
NPR2 antag = hNpr2 antagonism, selectivity versus Npr1; shares compounds with hNpr1 antagonist; HEK293 hNpr2 GloSensor cGMP luminescence, CNP-stimulated; AID 1347046; Potency, µM (titrated, usually from 57.6 µM), actives largely listed as inhibitors; 1,400 compounds, 67% hits; calls by dose curve; further: nearly all actives have a fitted effect of over 70% in size
FLuc counter = FLuc enzyme inhibition, Npr1 counter-screen; shares compounds with hNpr1 antagonist; purified FLuc enzyme, luminescence, Km substrate; 1,400 compounds, 0.7% hits; Potency, µM (titrated, usually from 57.6 µM), hits mostly inhibitors; AID 1347047; further: series mostly up to about 58 µM
GloSensor ctrl = control cell line activity, Npr1 antagonist counter-screen; shares compounds with hNpr1 antagonist; HEK293 GloSensor cGMP, SNP-stimulated, luminescence; Potency, µM (highest dose often 57.6 µM), hits mostly inhibitors; 1,400 compounds, 69% hits; calls by dose curve; further: nearly all actives have a fitted effect of over 70% in size
Hits are given with their value; i = inactive; ? = inconclusive; nt = not tested or not shown. Compounds with a hit are over-represented: about 11% of the library has one in this group of screens. Unless noted, the call rests on the fitted dose curve; in most records, active means well fitted curve in the direction sought with a large enough effect; inconclusive means small, poorly fitted or top-dose-only effect, or another doubt; inactive means no such curve, though single readings can be large; an effect the other way counts as inactive or inconclusive.

SMILES | HEK cytotox | hNpr1 antagonist | NIH3T3 tox | FLuc inh | Npr1 antag conf | NPR2 antag | FLuc counter | GloSensor ctrl
CC(C)N1CC(C(=O)NCCc2ccc(F)cc2)NC1=O (stereo not given) | i | nt | i | nt | nt | nt | nt | nt
O=C(Cc1ccccc1)N1CCCC2(CN[S+](=O)([O-])c3cccnc3N2)C1 (stereo not given) | i | nt | i | nt | nt | nt | nt | nt
O=C(NCc1ccnc2[nH]ccc12)c1ccccc1Cl | i | i | i | i | nt | nt | nt | nt
Cc1cccc2c1nc1n2[C@@H](CNS(=O)(=O)Cc2ccccc2)COC1 | ? | 35µM | ? | i | 28µM | 28µM | i | 28µM
Cc1nc(N2CCC(C(=O)Nc3ccc(F)c(Cl)c3)CC2)cc(C(F)(F)F)n1 | 25µM | 11µM | ? | i | 22µM | 22µM | i | 22µM
CC(C)S(=O)(=O)N1CC(Oc2ccc(-c3noc(C4CCOCC4)n3)cc2)C1 | ? | 2.2µM | i | i | 11µM | 12µM | i | 11µM
CC1(C(=O)NCC2CC2)CCCc2cnc(NCc3ccccc3)nc21 (stereo not given) | ? | i | ? | i | nt | nt | nt | nt
CN(C)c1cccc(C(=O)Nc2ncc(-c3cnn(C)c3)c3c2OCC3)c1 | i | i | ? | ? | nt | nt | nt | nt
Cc1ccc(Cl)cc1N1CCN(c2cc(C3CC(O)C3)ncn2)CC1 (stereo not given) | 28.2µM | 8.91µM | ? | i | 19.3µM | 19.3µM | i | 13.7µM
OC(c1cccc(C(F)(F)F)c1)c1nc(Nc2ccc3c(c2)OCO3)n[nH]1 (stereo not given) | ? | ? | ? | i | ? | ? | i | ?
Cc1ccc(C(=O)N2CCC(Cc3nc(-c4ccccc4)no3)CC2)cn1 | ? | 6.3µM | ? | i | 4.8µM | 5.4µM | i | 4.3µM
CCCC(=O)N1Cc2ccccc2CC2(CCN(Cc3ccncc3)C2)C1 (stereo not given) | i | nt | i | nt | nt | nt | nt | nt
O=C(c1ccc(Cl)cc1)N1CCCN(c2ccc3nnc(-c4ccccc4)n3n2)CC1 | i | nt | ? | nt | nt | nt | nt | nt
COCC(NC(=O)c1ccc2nc(C3CCCCC3)oc2c1)c1ccnn1C (stereo not given) | ? | ? | i | i | i | ? | i | i
Cc1nn2c(c1-c1ccccc1Oc1ccccc1)N(CC1CC1)CCC2 | 28µM | ? | 32µM | i | 40µM | 35µM | i | 40µM
COCCN1CCCC2(CCN(c3nc(C)nc4sccc34)C2)C1=O (stereo not given) | i | ? | ? | i | 24µM | ? | i | 24µM
O=C(Nc1ccc(F)c(Cl)c1)c1cc2n(n1)CC(c1ccc3c(c1)OCO3)OC2 (stereo not given) | 45µM | ? | ? | i | 27µM | ? | i | ?
O=C1N(Cc2ccc(F)cc2)C[C@H]2CN(Cc3ccc(C(F)(F)F)cc3)CCN12 | ? | 10µM | ? | i | 11µM | 16µM | i | 8.9µM
O=C(NCc1ccccc1Cl)c1cc2n(n1)CC(c1ccc(Cl)cc1)OC2 (stereo not given) | ? | ? | ? | i | ? | ? | i | ?
COc1ccccc1CC(=O)N1CCC(Cc2nc(-c3ccc(F)cc3)no2)CC1 | ? | 1.3µM | ? | i | 2.4µM | 2.4µM | i | 1.9µM
COc1ccc(-c2cn3cc(C(=O)NCCc4ccccc4F)nc3s2)cc1 | i | nt | i | nt | nt | nt | nt | nt
O=C(Cn1nc2c(cc1=O)CCCCC2)N1CCN(Cc2ccccc2Cl)CC1 | ? | i | i | i | nt | nt | nt | nt
CCc1cc(N2CCOC(c3ccc4cc(OC)ccc4c3)C2)nc(C)n1 (stereo not given) | 35.5µM | 11.2µM | ? | i | 21.7µM | 21.7µM | ? | 17.2µM
Cc1nncn1C1CN(S(=O)(=O)c2ccccc2F)C1 | i | nt | i | nt | nt | nt | nt | nt
CN(Cc1ccccc1F)C1CCc2ccccc21 (stereo not given) | ? | i | i | i | nt | nt | nt | nt
SMILES | HEK cytotox | hNpr1 antagonist | NIH3T3 tox | FLuc inh | Npr1 antag conf | NPR2 antag | FLuc counter | GloSensor ctrl
Cn1cccc1CN1CCC(N2Cc3ccccc3C2=O)CC1 | i | nt | i | nt | nt | nt | nt | nt
COc1ccc(-c2cc(N3CCN(C(=O)c4ccccc4Br)CC3)n[nH]2)cc1 | ? | ? | ? | i | nt | nt | nt | nt
N#Cc1cccc(-c2c(C(=O)NC3CC3)nc3sccn23)c1 | i | nt | i | nt | nt | nt | nt | nt
Cc1ccc(-c2noc([C@@H]3C[C@@H](O)CN3Cc3cccc(OC(F)(F)F)c3)n2)cc1F | ? | i | ? | i | nt | nt | nt | nt
O=C(c1ccncc1)N1CC2CCC(C1)N2Cc1ccc(-c2ccccc2)cc1 | ? | ? | ? | i | 4.3µM | 5.4µM | i | 4.8µM
COc1ccc(CN2C[C@H]3CN(Cc4ccc([N+](=O)[O-])cc4)CCN3C2=O)cc1 | ? | 22µM | ? | i | 16µM | 18µM | i | 16µM
COCC1CN(C2CCC2)CC12CCN(C(=O)c1ccc(C#N)cc1)CC2 (stereo not given) | i | nt | i | nt | nt | nt | nt | nt
O=C(c1ccc(C(F)(F)F)cc1)N1CCn2c(nn(-c3ccncc3)c2=O)C1 | ? | ? | ? | i | 24µM | ? | i | 22µM
CC(C)c1ccc(CC(=O)N2CCCc3ncc(C(=O)Nc4cccc(Cl)c4)cc32)cc1 | 25.1µM | 11.2µM | ? | i | 15.3µM | 17.2µM | i | 21.7µM
O=C(C1CCCN1C(=O)c1ccccc1Cl)N1CCC(c2nc3ccncc3[nH]2)C1 (stereo not given) | i | nt | i | nt | nt | nt | nt | nt
Cc1cccc(C)c1-c1nnc2ccc(C(=O)N3CCN(C)CC3)cn12 | i | nt | i | nt | nt | nt | nt | nt
CC1=C[C@@H](CNS(C)(=O)=O)[C@H](C(C)C)C[C@H]1Cc1nc2ccccc2n1C | ? | 28µM | ? | i | 35µM | 28µM | i | 31µM
Cn1ncc2c(C(=O)NCc3ccc(Cl)cc3)cc(-c3ccc(C(F)(F)F)cc3)nc21 | ? | nt | i | nt | nt | nt | nt | nt
CN(Cc1ccc(F)cc1)C(=O)c1ccccc1 | ? | i | i | i | nt | nt | nt | nt
N#Cc1ccc(CN2CCC(c3nc4ccc(F)cc4c(=O)[nH]3)CC2)cc1 | i | nt | i | nt | nt | nt | nt | nt
COc1ccc(C(=O)N2CCCN(c3cc(-c4ccccc4)[nH]n3)CC2)cc1F | ? | i | i | i | nt | nt | nt | nt
O=C(c1ccc2[nH]ccc2c1)N1CCCN(c2cc(-c3ccc(Br)cc3)[nH]n2)CC1 | 22µM | 4.5µM | 32µM | i | 24µM | 24µM | i | 19µM
COC(=O)C1=C(C)N=C2SC=C(CC(=O)N3CCCCC3)N2C1c1ccc(Cl)cc1 (stereo not given) | ? | ? | i | i | ? | ? | i | i
